Here are results for 39 molecules from PubChem BioAssay (EPA / NIEHS).

“And” between values parts separate entries of the source, which are not always exact repeats. Identical values can stand only once. The source holds several records for some structures; these can differ, active in one and inactive in another. The source made the active and inactive calls. How the source made its calls: active means hit-call score of the fitted dose curve at least 0.9, where 1 is the maximum; inactive means score below 0.9.

This experiment in a line: ATG_NF_kB_CIS: Attagene CIS-FACTORIAL HepG2 Assay for human Nuclear Factor Kappa B (NF-kB) (AID 2282991). Particulars: HepG2 Attagene cis-factorial NF-kB reporter mRNA; actives raise or lower the signal. As for the experimental part:
ATG_CIS is a cell-based, multiplexed-readout assay that uses HepG2, a human liver cell line, with measurements taken at 24 hours after chemical dosing in a 24-well plate.ATG_NF_kB_CIS is one of 52 assay component(s) measured or calculated from the ATG_CIS assay. It is designed to make measurements of mRNA induction, a form of inducible reporter, as detected with fluorescence intensity signals by Reverse transcription polymerase chain reaction (RT-PCR) and Capillary electrophoresis technology.Data from the assay component ATG_NF_kB_CIS was analyzed into 1 assay endpoint. This assay endpoint, ATG_NF_kB_CIS, was analyzed with bidirectional fitting relative to DMSO as the negative control and baseline of activity. Using a type of inducible reporter, measures of mRNA for gain or loss-of-signal activity can be used to understand the reporter gene at the transcription factor-level as they relate to the gene NFKB1. Furthermore, this assay endpoint can be referred to as a primary readout, because this assay has produced multiple assay endpoints where this one serves a reporter gene function. To generalize the intended target to other relatable targets, this assay endpoint is annotated to the dna binding intended target family, where the subfamily is NF-kappa B.
Human liver HepG2 cells are transiently transfected with multiple reporter transcription units (MRTUs) in 6-well plates using FuGene 6 reagent (Roche; 3 ml FuGene/1 mg DNA). The MRTU constructs are regulated by a cis-regulating element (promoter). […] A major difference between the CIS and TRANS system is that in CIS activities of endogenous TFs are measured, whereas the TRANS assay evaluates changes in activities of exogenous, chimeric NR-Gal4 proteins. […] At the end of 24 hour incubation, total RNA was isolated using TriZol reagent (Invitrogen). The isolated RNA is then reverse-transcribed using oligo(dT) primer and Mo-MLV reverse transcriptase (Invitrogen) with DNAse I (Ambion) treatment for 30 min. The one-tenth of the produced cDNA was amplified by PCR using Taq DNA polymerase (Invitrogen) and two reporter sequence-specific primers. The PCR products were fluorescently labeled by primer extension with 6-arboxyfluorescein (6-FAM) 5'-labeled reporter sequence-specific primer (2 min at 95 C, 20 s at 68 C and 10 min at 72 C) and these products were digested with 5U of HpaI (New England Biolabs) for 2h at 37 C. The fragments were purified using Qiaquick PCR columns (Qiagen), analyzed on an ABI 3130xL genetic analyzer (Applied Biosystems) with peak positions identified by using a set of X-rhodamine (ROX)-labeled MapMarker1000 molecular weight standards (BioVentures). The raw capillary electrophoresis data was processed using Attagraph software (Attagene).
With `CCO[Si](C)(C)OCC`, the outcome was inactive.

For the molecule `c1cnc2c(c1)ccc1cccnc12`, the molecule was called inactive and the half-maximal activity concentration (AC50) is 100 µM (active).

For the molecule `O=C1c2ccccc2C(=O)c2c(O)c(O)cc(O)c21`, the AC50 was 32.4 µM (active).

For `C=CC(=O)OCCN(CC)CC`, the call was inactive.

Turning to `CCCCCCCCCCCC`, the molecule was classed as inactive.

For `c1cc2cccc3c4cccc5cccc(c(c1)c23)c54`, the molecule was called inactive.

As for `CC(C)(O)C(=O)c1ccccc1`, the result was inactive.

As to `O=C1OC(=O)c2cc(-c3ccc4c(c3)C(=O)OC4=O)ccc21`, the molecule was called inactive.

For `FC(F)(F)C1(F)C(F)(F)C(F)(F)C(F)(F)C1(F)F`, the call was inactive.

`O=S(=O)(O)C(F)(F)C(F)(F)C(F)(F)C(F)(F)C(F)(F)C(F)(F)C(F)(F)C(F)(F)C(F)(F)C(F)(F)F`: the AC50 is 14.6 µM (active) and 9.12 µM (active).

As to `CCC(=O)O`, the result was inactive.

In the case of `O=C(OC(=O)C(F)(F)C(F)(F)F)C(F)(F)C(F)(F)F`, the outcome was inactive.

`CC(C)(C)c1ccc(O)c(O)c1`: the molecule was called inactive.

`O=C(NCc1ncc(C(F)(F)F)cc1Cl)c1c(Cl)cccc1Cl`: the concentration at half-maximal activity (AC50) is 21.8 µM (active).

`COC(=O)C(F)(F)C(F)(F)C(F)(F)F`: the molecule was classed as inactive.

With `FCOC(C(F)(F)F)C(F)(F)F`, the result was inactive.

Turning to `Cc1ccccc1C(OCCN(C)C)c1ccccc1` (stereo not given), the molecule was called inactive.

Take `C=CC(C)(CCC=C(C)C)OC(C)=O` (stereo not given): the result was inactive.

As for `Cc1cc(C(=C2C=CC(=Nc3ccc(S(=O)(=O)O)cc3)C=C2)c2ccc(Nc3ccc(S(=O)(=O)O)cc3)cc2)cc(S(=O)(=O)O)c1N`, the molecule was classed as inactive.

Turning to `O=C1C=CC(=O)N1c1cccc(N2C(=O)C=CC2=O)c1`, the result was inactive.

As to `CC[N+](CC)(CC)Cc1ccccc1`, the result was inactive.

As for `Brc1cc(Br)c(Oc2c(Br)cc(Br)c(Br)c2Br)cc1Br`, the result was inactive.

Consider `CCOC(C)=O`, for which the outcome was inactive.

In the case of `O=CC(F)(F)C(F)(F)C(F)(F)C(F)F`, the result was inactive.

`FC(F)(F)C(F)(F)C(F)(F)Br`: the molecule was called inactive.

Turning to `c1ccc2c(c1)CCC2`, the outcome was inactive.

Consider `CC(=O)Nc1ccc(S(N)(=O)=O)cc1`, for which the call was inactive.

`CC1CNCC(C)O1` (stereo not given): the result was inactive.

For `Cc1cccc2c1ccc1ccccc12`, the outcome was inactive.

Consider `O=C(F)C(F)(F)C(F)(F)C(F)(F)C(=O)F`, for which the molecule was called inactive.

As to `CCCC=O`, the molecule was called inactive.

`C/C=C/C(=O)C1=C(C)CCCC1(C)C`: the molecule was classed as inactive.

Turning to `CN(C)c1ccc(C(=C2C=CC(=[N+](C)C)C=C2)c2ccccc2)cc1`, the AC50 is 933 nM (active) and 1.85 µM (active).

Turning to `CCCCCCc1ccc(N)cc1`, the outcome was inactive.

As to `O=C(O)CN(CCCN(CC(=O)O)CC(=O)O)CC(=O)O`, the molecule was classed as inactive.

Regarding `O=C(O)CCC(F)(F)C(F)(F)C(F)(F)C(F)(F)C(F)(F)F`, the call was inactive.

Regarding `CCCCCCCC(OC)OC`, the call was inactive.

`CCOC=C(C(=O)OCC)C(=O)OCC`: the outcome was inactive.

With `CCOC(=O)c1nc(C(Cl)(Cl)Cl)n(-c2ccc(Cl)cc2Cl)n1`, the call was inactive.
